Consider eight molecules from PubChem BioAssay (NCI).

This is part of a sample that, as a whole, favours compounds with a hit. Of some 83,000 tested, about 20% had one in any assay.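 How to read the values: 0–100, growth inhibition (40 = 60% inhibited); 0, no net growth; -100 to 0, cell death (-40 = 40% of starting cells died; -100 = all dead).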 Values without a mark were called inactive. Activity calls are given as the source filed them. How the source made its calls: active means growth percent below 10; inactive means the rest.

Among the test systems are NCI-H226 lung; NCI-H322M lung; HOP-62 NSCLC; NCI-H460 lung; HOP-92 NSCLC; NCI-H522 lung; A549/ATCC NSCLC; 786-0 renal; COLO 205 colon; DU-145 prostate; K-562 leukemia; MALME-3M melanoma; MDA-MB-231 breast; RXF 393 renal; SF-268 CNS; SF-295 CNS; SF-539 CNS; M14 melanoma; UACC-257 melanoma.
What all share (experiment): NCI-60 one-dose screen, 48 h (100 = growth as untreated, 0 = no growth, -100 = all killed)
Holding throughout (details): 10 µM unless noted

As for `CCCCCCCC(=O)SCC/C=C/[C@@H]1CC(=O)NCc2cccc(n2)CN(Cc2ccc(Cl)cc2)CC(=O)N[C@@H](C(C)C)C(=O)O1`, the growth in the assay with NCI-H226 lung is 16.1%; with NCI-H322M lung, 8.85% (active); with HOP-62 NSCLC, 8.04% (active); in the assay on NCI-H460 lung, 11.9%; with HOP-92 NSCLC it was -16.5% (active); in the assay with NCI-H522 lung, 29.6%. Further, the growth is 2.92% (active) in the assay on A549/ATCC NSCLC; 14.4% with 786-0 renal; -40.4% (active) with COLO 205 colon; 20.6% in the assay with DU-145 prostate; 9.09% (active) in the assay on K-562 leukemia; 25.1% with MALME-3M melanoma. Further, the growth is -1.33% (active) with MDA-MB-231 breast; -20.4% (active) in the assay with RXF 393 renal; 18% in the assay on SF-268 CNS; -68.2% (active) in the assay on SF-295 CNS; 14.7% in the assay with SF-539 CNS; 8.96% (active) in the assay on M14 melanoma.

For the molecule `Nc1c(C(=O)Nc2c(Cl)cccc2Cl)sc2nc3c(cc12)C(=O)CCC3`, the growth was 71.2% with NCI-H226 lung; 56.7% in the assay on NCI-H322M lung; 30.7% in the assay on HOP-62 NSCLC; 12.9% with NCI-H460 lung; 42.6% in the assay on HOP-92 NSCLC; 6.59% (active) with NCI-H522 lung. Besides, the growth with A549/ATCC NSCLC was 38%; in the assay with 786-0 renal, 29%; in the assay with COLO 205 colon, 7.4% (active); in the assay on DU-145 prostate, 41.1%; with K-562 leukemia it was 16.6%; in the assay on MALME-3M melanoma it was 35.2%. Moreover, the growth in the assay on MDA-MB-231 breast was 51.1%; with RXF 393 renal it was 23.7%; in the assay with SF-268 CNS, 57.8%; with SF-295 CNS it was 18.8%; in the assay with SF-539 CNS, 5.18% (active); in the assay on M14 melanoma, 12.1%.

For `CCCC(=O)N1CCCCC1CC` (centres undefined), the growth in the assay with NCI-H226 lung was 101%; in the assay with NCI-H322M lung, 127%; in the assay with HOP-62 NSCLC, 107%; with NCI-H460 lung it was 97%; in the assay on HOP-92 NSCLC, 74.5%; in the assay with NCI-H522 lung, 99.9%. Besides, the growth with A549/ATCC NSCLC is 99.6%; with 786-0 renal it was 104%; in the assay with COLO 205 colon, 116%; with DU-145 prostate, 106%; in the assay with K-562 leukemia, 87.5%; with MALME-3M melanoma it was 118%. The growth was 115% in the assay with MDA-MB-231 breast, 115% in the assay with RXF 393 renal, 87.5% in the assay with SF-539 CNS and 90.6% in the assay on UACC-257 melanoma.

Regarding `Nc1c(C(=O)Nc2cccc(Br)c2)sc2nc3c(cc12)C(=O)CCC3`, the growth with NCI-H226 lung was 75.1%; in the assay with NCI-H322M lung, 64.7%; in the assay with HOP-62 NSCLC, 40.4%; in the assay with NCI-H460 lung, 4.31% (active); with HOP-92 NSCLC, 79.3%; in the assay with NCI-H522 lung, -20% (active). For the same molecule, the growth with A549/ATCC NSCLC is 24.4%; in the assay on 786-0 renal, 51.8%; in the assay on COLO 205 colon, -11.2% (active); in the assay with DU-145 prostate, 1.18% (active); in the assay with K-562 leukemia, 13.7%; in the assay with MALME-3M melanoma it was 16.6%. Besides, the growth in the assay on MDA-MB-231 breast was 38.5%; with RXF 393 renal, -1.14% (active); in the assay with SF-268 CNS it was 62.6%; in the assay on SF-539 CNS, 25.5%; in the assay with UACC-257 melanoma, 68%; with M14 melanoma, 35.7%.

As to `COc1cccc(-c2nn(-c3ccccc3)cc2-c2ccnc(NCCCNS(=O)(=O)c3ccc(Br)cc3)c2)c1`, the growth in the assay with NCI-H226 lung was 51.9%; with NCI-H322M lung it was 74.4%; in the assay with HOP-62 NSCLC, 81%; with NCI-H460 lung it was 44.3%; in the assay on HOP-92 NSCLC it was 34.6%; in the assay with NCI-H522 lung it was 54.4%. The growth in the assay on A549/ATCC NSCLC is 47.7%; with 786-0 renal, 46.4%; in the assay on COLO 205 colon, 20.8%; in the assay with DU-145 prostate, 72.6%; in the assay on K-562 leukemia, 19.1%; in the assay on MALME-3M melanoma, 71.9%. In addition, the growth is 42.4% with MDA-MB-231 breast; 44.7% in the assay with RXF 393 renal; 55.2% with SF-268 CNS; 37.7% in the assay on SF-295 CNS; 76.3% in the assay on SF-539 CNS; 47.4% in the assay with M14 melanoma.

Consider `C#CCn1c2c(c3ccccc31)C[C@]1(C)[C@H]3CC[C@@H]4[C@@H]5C(=CCC[C@H]5C(=C)C)CC[C@@]4(C)[C@]3(C)CC[C@H]1C2(C)C`, for which the growth with NCI-H226 lung is 102%; in the assay on NCI-H322M lung it was 103%; with HOP-62 NSCLC, 97.1%; in the assay on NCI-H460 lung, 99.8%; with HOP-92 NSCLC, 124%; in the assay on NCI-H522 lung, 96.5%. In addition, the growth in the assay with A549/ATCC NSCLC is 102%; in the assay with 786-0 renal, 106%; in the assay with COLO 205 colon, 104%; in the assay with DU-145 prostate it was 108%; in the assay with K-562 leukemia, 91.9%; in the assay with MALME-3M melanoma it was 110%. For the same molecule, the growth in the assay on MDA-MB-231 breast was 101%; with RXF 393 renal, 128%; in the assay with SF-268 CNS, 97.8%; in the assay with SF-295 CNS, 107%; with SF-539 CNS it was 97.1%; with UACC-257 melanoma, 108%. The growth in the assay with M14 melanoma is 100%.

Regarding `N#CCCCCCn1c2ccccc2c2c3c(c4c5ccccc5n(CCCCCC#N)c4c21)C(=O)N(O)C3=O`, the growth with NCI-H226 lung was 79.1%; in the assay with NCI-H322M lung, 81.5%; with HOP-62 NSCLC it was 37.1%; in the assay with NCI-H460 lung, 87.7%; in the assay with HOP-92 NSCLC, 87.4%; in the assay on NCI-H522 lung it was 53.7%. Besides, the growth with A549/ATCC NSCLC is 94.5%; in the assay with 786-0 renal, 92.1%; with COLO 205 colon, 84.6%; in the assay with DU-145 prostate it was 93.6%; in the assay with K-562 leukemia it was 79.7%; in the assay on MALME-3M melanoma, 77.1%. The growth is 32.3% with MDA-MB-231 breast; 80.8% with RXF 393 renal; 70.3% with SF-268 CNS; 89.2% with SF-295 CNS; 71% in the assay with SF-539 CNS; 85.3% with M14 melanoma.

As for `NC1=C(C/C(N)=N\O)C(c2ccccc2Cl)c2c(ccc3ccccc23)O1` (centres undefined), the growth in the assay on NCI-H226 lung was 89.4%; in the assay with NCI-H322M lung, 96.4%; with HOP-62 NSCLC, 78.2%; in the assay with NCI-H460 lung, 87.8%; with HOP-92 NSCLC, 75.7%; in the assay with NCI-H522 lung it was 55.4%. For the same molecule, the growth is 87.3% with A549/ATCC NSCLC; 93.4% in the assay on 786-0 renal; 118% in the assay with COLO 205 colon; 106% in the assay with DU-145 prostate; 22.8% in the assay with K-562 leukemia; 58.5% in the assay on MALME-3M melanoma. Besides, the growth with MDA-MB-231 breast was 86.9%; in the assay with RXF 393 renal, 86.4%; in the assay with SF-268 CNS, 82.2%; in the assay on SF-295 CNS, 66.7%; in the assay on SF-539 CNS it was 83.6%; in the assay on UACC-257 melanoma, 96.1%. Further, in the assay on M14 melanoma, the growth is 59.8%.
